Test systems include DU-145 prostate; K-562 leukemia; MALME-3M melanoma; MDA-MB-231 breast; SF-268 CNS; SF-539 CNS; UACC-257 melanoma; M14 melanoma; RXF 393 renal; SF-295 CNS.
Holding throughout (experiment): NCI-60 one-dose screen, 48 h (100 = growth as untreated, 0 = no growth, -100 = all killed)
What all share (details): 10 µM unless noted

About 83,000 compounds went through this panel and 20% of them were active in at least one assay; those are over-represented in the sample as a whole.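 Compound tested at a single concentration for 48 hours in 96-well plates; a percent growth value below 10 was scored as active.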 A number with no mark means an inactive call. Activity calls are given as the source filed them.

For the compound `Cc1ccc(S(=O)(=O)N(CCc2ccc(Cl)cc2)S(=O)(=O)c2ccc(C)cc2)cc1`, the growth is 105% in the assay on DU-145 prostate; 70% with K-562 leukemia; 93% in the assay with MALME-3M melanoma; 108% with MDA-MB-231 breast; 99.8% with SF-268 CNS; 96.8% in the assay with SF-539 CNS. In addition, the growth in the assay with UACC-257 melanoma was 92.4%; in the assay on M14 melanoma, 106%.
For `CC(C)c1c(C(=O)Nc2ccccc2)c(-c2ccccc2)c(-c2ccc(F)cc2)n1CC[C@@H]1CC=CC(=O)O1`, the growth is 26.3% with DU-145 prostate; 8.81% (active) in the assay on MALME-3M melanoma; -25.6% (active) with MDA-MB-231 breast; -84.5% (active) in the assay with RXF 393 renal; -33.3% (active) with SF-268 CNS; 82.3% in the assay with SF-295 CNS. Moreover, the values for the growth with SF-539 CNS, in the assay on UACC-257 melanoma and in the assay with M14 melanoma were -18.5% (active), 16.9% and -11.2% (active), respectively.
For the compound `CN1Cc2c(cc(CN3CCCCC3)n2C)C(c2ccc(Br)cc2)C1` (stereo not given), the growth is 96.5% with DU-145 prostate; 34.9% in the assay with K-562 leukemia; 22.8% in the assay with MALME-3M melanoma; 74.8% in the assay on RXF 393 renal; 92.6% with SF-268 CNS; 81.3% with SF-295 CNS. The growth with SF-539 CNS was 76.1%; in the assay on UACC-257 melanoma it was 13.4%; with M14 melanoma it was 14.1%.
For `O=C(N/N=C/c1ccc(O)cc1O)c1cccnc1`, the growth in the assay with DU-145 prostate was 48.4%; in the assay with K-562 leukemia, 26.7%; in the assay with MALME-3M melanoma, 61.8%; in the assay on MDA-MB-231 breast it was 62.5%; with SF-268 CNS, 43.6%; in the assay on SF-295 CNS it was 15.6%. In addition, the growth with SF-539 CNS was 29.5%; with UACC-257 melanoma, -3.63% (active); in the assay on M14 melanoma, 39.3%.
As for `COc1cccc(/C=C2/C(=O)N(Cc3ccco3)SC2=S)c1OC`, the growth was 102% in the assay on DU-145 prostate; 51.2% in the assay with K-562 leukemia; 98.8% in the assay with MALME-3M melanoma; 100% in the assay on MDA-MB-231 breast; 99% in the assay with SF-268 CNS; 102% with SF-539 CNS. For the same compound, the figures for the growth in the assay on UACC-257 melanoma and in the assay on M14 melanoma were 89.6% and 105%, respectively.
As to `O=C(CNC1C2CC3CC(C2)CC1C3)Sc1nnc2sc3ccccc3n12` (stereo not given), the growth in the assay with DU-145 prostate was 110%; in the assay with MALME-3M melanoma, 95.2%; in the assay on MDA-MB-231 breast it was 81.5%; in the assay on RXF 393 renal, 114%; in the assay with SF-268 CNS, 101%; in the assay on SF-295 CNS, 94.2%. For the same compound, the growth with SF-539 CNS was 94.3%; with UACC-257 melanoma, 116%; in the assay on M14 melanoma, 104%.
Take `COc1cc2cc(COc3nccc(-c4ccc(Cl)cc4)n3)c(=O)[nH]c2cc1OC`: the growth with DU-145 prostate is 81.4%; in the assay on MALME-3M melanoma, 45.7%; with MDA-MB-231 breast it was 55.1%; with RXF 393 renal it was 61.9%; in the assay with SF-268 CNS, 80.1%; in the assay on SF-295 CNS, 97.6%. Also, the growth is 67.9% with SF-539 CNS, 98% in the assay on UACC-257 melanoma and -27.4% (active) with M14 melanoma.
Regarding `CC[C@H](Nc1cc(C)nc(N)n1)c1nc2cccc(NCc3ccc(C(=O)NO)cc3)c2c(=O)n1-c1ccccc1`, the growth is 36.4% with DU-145 prostate; 37.6% in the assay on MALME-3M melanoma; 0.273% (active) in the assay on MDA-MB-231 breast; -6% (active) with RXF 393 renal; 27.6% with SF-268 CNS; 64.2% in the assay with SF-295 CNS. Besides, the growth in the assay with SF-539 CNS is -20.6% (active); in the assay with UACC-257 melanoma, 12.3%; in the assay on M14 melanoma, 16.3%.
`O=C1C(Cl)=C(Cl)C(=O)c2c1nc1n2CCCC1`: the growth is 96.9% with DU-145 prostate; 73.2% in the assay on MALME-3M melanoma; 96.2% in the assay on MDA-MB-231 breast; 99.5% with RXF 393 renal; 95.9% with SF-268 CNS; 100% with SF-295 CNS. Besides, the growth is 99.9% in the assay on SF-539 CNS, 96% in the assay on UACC-257 melanoma and 105% in the assay with M14 melanoma.
As to `Cc1ccc2c(NCCCN(C)C)c3c(C)nn(C)c3nc2c1`, the growth with K-562 leukemia was 9.48% (active); in the assay with MALME-3M melanoma it was 52.7%; in the assay on MDA-MB-231 breast, 47.6%; in the assay on SF-268 CNS it was 33.2%; with SF-295 CNS it was 30.2%; in the assay with SF-539 CNS, 36.5%. The figures for the growth in the assay with UACC-257 melanoma and with M14 melanoma were 31.8% and 42.5%, respectively.
As for `CN1CCN(c2ccc3nc(-c4ccc5nc(-c6ccc(OCCC(C)(C)C)cc6)[nH]c5c4)[nH]c3c2)CC1`, the growth in the assay on DU-145 prostate was -80.9% (active); with MALME-3M melanoma it was 18.2%; with MDA-MB-231 breast it was -33.3% (active); in the assay with RXF 393 renal, -72.1% (active); in the assay with SF-268 CNS, 56.6%; with SF-295 CNS, 50.9%. Further, the figures for the growth in the assay with SF-539 CNS, in the assay on UACC-257 melanoma and in the assay with M14 melanoma were -72.3% (active), 110% and -11.2% (active), respectively.
For `Oc1ccc(Nc2nccc(-c3ccc4ccccc4c3)n2)cc1`, the growth was 55.5% in the assay on DU-145 prostate; 59.8% in the assay with MALME-3M melanoma; 30.5% in the assay with MDA-MB-231 breast; 60.3% in the assay on RXF 393 renal; 47.4% in the assay on SF-268 CNS; 61.4% with SF-295 CNS. In addition, the results for the growth in the assay on SF-539 CNS, in the assay on UACC-257 melanoma and in the assay on M14 melanoma were 37%, 26.7% and 11.1%, respectively.
With `CC1(C)CC(=O)C(c2c(-c3ccccc3)[nH]c3[nH]c(=S)[nH]c(=O)c23)=C(O)C1`, the growth in the assay on DU-145 prostate is 124%; in the assay with MALME-3M melanoma it was 112%; in the assay on MDA-MB-231 breast it was 101%; in the assay on RXF 393 renal, 115%; with SF-268 CNS, 106%; in the assay on SF-295 CNS, 152%. In addition, the growth with UACC-257 melanoma was 80.2%; in the assay on M14 melanoma, 107%.
As for `Oc1cccc(Nc2nccc(-c3ccc4ccccc4c3)n2)c1`, the growth with DU-145 prostate was 27.3%; with MALME-3M melanoma, 68%; in the assay with MDA-MB-231 breast it was 37.2%; in the assay on RXF 393 renal, 37.8%; with SF-268 CNS it was 47.3%; in the assay on SF-295 CNS it was 25.2%. Besides, the growth with SF-539 CNS is 11%; in the assay on UACC-257 melanoma it was 47.3%; in the assay with M14 melanoma, 8.25% (active).
Regarding `O=C(CCN1CCOCC1)Nc1ccc(Cn2nnc3c2C(=O)c2nnn(Cc4ccc(NC(=O)CCN5CCOCC5)cc4)c2C3=O)cc1`, the growth was 60.6% in the assay on DU-145 prostate; -69.9% (active) in the assay with MALME-3M melanoma; -4.23% (active) in the assay on MDA-MB-231 breast; 65.5% in the assay on RXF 393 renal; 1.49% (active) with SF-268 CNS; 50.8% in the assay on SF-295 CNS. Further, the growth with UACC-257 melanoma is -80.5% (active); in the assay with M14 melanoma it was 35.9%.
